Measurements from PubChem BioAssay (NCI).
Compounds without any hit were thinned out: in the full panel of roughly 79,000, 15% have a hit. The source made the active and inactive calls. No stated cut-off is given here; in the data, active means growth inhibition above about 70%; inactive means the rest.

Key:
[1] = NCI Yeast Anticancer Drug Screen. Data for the mec2-1 strain (AID 157); conditions: S. cerevisiae mec2-1 strain, active compounds read high
How it was run: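 Test agents were screened against the mec2-1 yeast strain, with defined DNA repair or cell cycle alteration. Growth was scored as inhibition against vehicle-only controls.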

[2] = NCI Yeast Anticancer Drug Screen. Data for the rad14 strain (AID 159);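 further: 0% = growth of vehicle-treated control cultures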; conditions: S. cerevisiae rad14 strain growth inhibition, active compounds read high
How it was run: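 Screen for anticancer potential: a yeast strain altered in DNA damage repair is grown with compound, and reduced growth is quantified against vehicle controls.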

[3] = NCI Yeast Anticancer Drug Screen. Data for the sgs1 mgt1 strain (AID 161);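 further: 0% = growth of cultures given vehicle only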; conditions: S. cerevisiae sgs1 mgt1 strain, active compounds read high
How it was run: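 Inhibition of yeast growth, normalised to vehicle-treated controls, is reported for a strain bearing genetic alterations in DNA damage repair.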

[4] = NCI Yeast Anticancer Drug Screen. Data for the CLN2oe strain (AID 163);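 further: 0% = growth of vehicle-only control cultures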; conditions: S. cerevisiae CLN2oe strain, active compounds read high
How it was run: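 Here, growth inhibition in a cell-cycle-altered yeast strain after compound exposure was quantified against vehicle control growth.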

[5] = NCI Yeast Anticancer Drug Screen. Data for the bub3 strain (AID 167); conditions: S. cerevisiae bub3 mutant strain, active compounds read high
How it was run: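 Screening used yeast with an engineered genetic alteration affecting cell cycle control. Compound-exposed cultures were compared with vehicle cultures, and reduced growth was taken as inhibition.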

[6] = NCI Yeast Anticancer Drug Screen. Data for the wt2 strain (AID 169);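 further: 0% = growth of vehicle-treated yeast cultures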; conditions: S. cerevisiae wt2 strain growth inhibition, active compounds read high
How it was run: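 Genetically defined yeast strains from a DNA-repair/cell-cycle panel were used. Compound-exposed yeast growth was measured, and the inhibition was calculated relative to vehicle treatment.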

[7] = NCI Yeast Anticancer Drug Screen. Data for the mlh1 strain (AID 171);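 further: 0% = growth of vehicle-treated control cultures of the same strain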; conditions: S. cerevisiae mlh1 strain growth inhibition, active compounds read high
How it was run: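 Here the genetically defined yeast mutant is grown with each compound, and the extent to which its growth falls below that of vehicle-exposed cells is reported.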

[8] = NCI Yeast Anticancer Drug Screen. Data for the sgs1 strain (AID 173);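 further: 0% = growth of vehicle-only control cultures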; conditions: S. cerevisiae sgs1 mutant, active compounds read high
How it was run: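 Relative growth inhibition, referenced to vehicle, was determined in a yeast strain with a defined alteration affecting DNA damage repair or cell cycle control after compound exposure.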

[9] = NCI Yeast Anticancer Drug Screen. Data for the mlh1 rad18 strain (AID 175); conditions: S. cerevisiae mlh1 rad18 strain growth inhibition, active compounds read high
How it was run: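 In this whole-cell yeast screen, a strain with altered DNA damage repair is challenged with compound, and its growth is measured against matched vehicle-treated controls.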

[10] = NCI Yeast Anticancer Drug Screen. Data for the rad18 strain (AID 177); conditions: S. cerevisiae rad18 mutant growth inhibition, active compounds read high
How it was run: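 Screen uses a yeast strain with a defined lesion in DNA damage repair; compound effect is read as loss of growth compared to untreated vehicle cultures.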

[11] = NCI Yeast Anticancer Drug Screen. Data for the rad50EPP+ strain (AID 151);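 further: 0% = growth of vehicle-treated control cultures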; conditions: S. cerevisiae rad50 mutant strain, active compounds read high
How it was run: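 One strain with a rad50 alteration (rad50EPP+) was compound-treated, its growth then compared to that of vehicle controls.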

[12] = NCI Yeast Anticancer Drug Screen. Data for the mgt1 strain (AID 153); conditions: S. cerevisiae mgt1 mutant growth inhibition, active compounds read high
How it was run: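 After exposure of the mgt1 yeast mutant to compound, growth was measured and reported as inhibition compared with vehicle controls.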

[13] = NCI Yeast Anticancer Drug Screen. Data for the rad50 strain (AID 155);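 further: 0% = growth of vehicle-only cultures of the same strain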; conditions: S. cerevisiae rad50 strain growth inhibition, active compounds read high
How it was run: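 Relative growth inhibition (compound vs vehicle) was measured in yeast with a defined repair-gene alteration.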

[14] = NCI Yeast Anticancer Drug Screen. Data for the cln2 rad14 strain (AID 165);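 further: 0% = growth equal to vehicle treated cultures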; conditions: S. cerevisiae cln2 rad14 strain, active compounds read high
How it was run: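 Growth of compound-exposed yeast (cln2 rad14 genotype) measured and expressed as inhibition relative to vehicle.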

[15] = NCI Yeast Anticancer Drug Screen. Data for the wt1 strain (AID 149);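 further: 0% = growth of vehicle-treated wt1 cultures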; conditions: S. cerevisiae wt1 strain (SPY 50644) growth inhibition, active compounds read high
How it was run: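 Using yeast strain wt1, compound-induced growth inhibition was determined against vehicle-treated cultures.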

[16] = at 5.0 µM (retest, dose inferred, filed as 0.5)
[17] = at 50.0 µM (retest, dose inferred, filed as 5.0)

Measured: growth inhibition

CN(N=O)N1C(=O)SCC(c2ccccc2)(c2ccccc2)C1=O
active: [5]; [17] 70% | [9]; [17] 71% | [9]; at 50.0 µM 84.5% | [10]; at 100.0 µM 72%
inactive: [1]; at 100.0 µM 27% | [2]; at 1.2 µM 1% | [2]; at 3.7 µM -5% | [2]; at 11.0 µM -3% | [2]; at 33.0 µM -10% | [2]; at 100.0 µM -4% | [3]; [16] 9% | [3]; [17] 64% | [3]; at 50.0 µM 48.5% | [4]; at 1.2 µM -1% | [4]; at 3.7 µM 4% | [4]; at 11.0 µM 4% | [4]; at 33.0 µM 2% | [4]; at 100.0 µM 9% | [5]; at 1.2 µM -2% | [5]; at 3.7 µM 1% | [5]; [16] 3% | [5]; at 11.0 µM 12% | [5]; at 33.0 µM 15% | [5]; at 50.0 µM 66.2% | [5]; at 100.0 µM 26% | [6]; at 1.2 µM -1% | [6]; at 3.7 µM -1% | [6]; at 11.0 µM -1% | [6]; at 33.0 µM 1% | [6]; at 100.0 µM 11% | [7]; at 1.2 µM 3% | [7]; at 3.7 µM -1% | [7]; at 11.0 µM 1% | [7]; at 33.0 µM 2% | [7]; at 100.0 µM -8% | [8]; at 1.2 µM -1% | [8]; at 3.7 µM 0% | [8]; at 11.0 µM 5% | [8]; at 33.0 µM 13% | [8]; at 100.0 µM 35% | [9]; [16] -7% | [10]; at 1.2 µM -1% | [10]; at 3.7 µM -3% | [10]; at 11.0 µM 8% | [10]; at 33.0 µM 28%

O=[N+]([O-])/C=C/c1ccc2ccccc2c1
inactive: [11]; at 1.2 µM 67% | [12]; at 1.2 µM -1% | [12]; at 3.7 µM 61% | [13]; at 1.2 µM 33% | [13]; [16] 1% | [1]; at 1.2 µM 2% | [1]; [16] 33% | [2]; at 1.2 µM 11% | [3]; [16] -35% | [4]; at 1.2 µM 4% | [4]; at 3.7 µM 53% | [5]; at 1.2 µM 6% | [5]; at 3.7 µM 61% | [6]; at 1.2 µM -5% | [6]; at 3.7 µM 18% | [7]; at 1.2 µM 1% | [7]; at 3.7 µM 38% | [8]; at 1.2 µM 23% | [9]; [16] -256% | [10]; at 1.2 µM 6% | [10]; at 3.7 µM 48%
active: [11]; at 3.7 µM 98% | [11]; at 11.0 µM 99% | [11]; at 33.0 µM 99% | [11]; at 100.0 µM 99% | [12]; at 11.0 µM 100% | [12]; at 33.0 µM 100% | [12]; at 100.0 µM 99% | [13]; at 3.7 µM 95% | [13]; at 11.0 µM 100% | [13]; at 33.0 µM 100% | [13]; [17] 90% | [13]; at 50.0 µM 99.1% | [13]; at 100.0 µM 99% | [1]; at 3.7 µM 89% | [1]; at 11.0 µM 100% | [1]; at 33.0 µM 100% | [1]; [17] 96% | [1]; at 50.0 µM 99.2% | [1]; at 100.0 µM 97% | [2]; at 3.7 µM 71% | [2]; at 11.0 µM 99% | [2]; at 33.0 µM 99% | [2]; at 100.0 µM 100% | [3]; [17] 95% | [3]; at 50.0 µM 99.3% | [4]; at 11.0 µM 99% | [4]; at 33.0 µM 99% | [4]; at 100.0 µM 99% | [14]; [16] 98% | [14]; [17] 93% | [14]; at 50.0 µM 98.2% | [5]; [16] 98% | [5]; at 11.0 µM 99% | [5]; at 33.0 µM 99% | [5]; [17] 94% | [5]; at 50.0 µM 98.8% | [5]; at 100.0 µM 99% | [6]; at 11.0 µM 100% | [6]; at 33.0 µM 100% | [6]; at 100.0 µM 99% | [7]; at 11.0 µM 100% | [7]; at 33.0 µM 100% | [7]; at 100.0 µM 100% | [8]; at 3.7 µM 98% | [8]; at 11.0 µM 100% | [8]; at 33.0 µM 100% | [8]; at 100.0 µM 100% | [9]; [17] 93% | [9]; at 50.0 µM 98.8% | [10]; at 11.0 µM 99% | [10]; at 33.0 µM 100% | [10]; at 100.0 µM 99%

Cc1ccc(-n2cc(-c3ccc(Cl)cc3)c(C#N)c2N)cc1
inactive: [15]; at 1.2 µM -4% | [15]; at 3.7 µM -2% | [15]; at 11.0 µM 1% | [15]; at 33.0 µM -2% | [15]; at 100.0 µM -3% | [11]; at 1.2 µM -1% | [11]; at 3.7 µM 3% | [11]; at 11.0 µM 23% | [11]; at 33.0 µM 56% | [11]; at 100.0 µM 56% | [12]; at 1.2 µM 1% | [12]; at 3.7 µM -4% | [12]; at 11.0 µM 2% | [12]; at 33.0 µM -41% | [12]; at 100.0 µM -3% | [13]; at 1.2 µM -3% | [13]; at 3.7 µM -3% | [13]; [16] 13% | [13]; at 11.0 µM -31% | [13]; at 33.0 µM 4% | [13]; [17] 69% | [13]; at 50.0 µM 63.3% | [13]; at 100.0 µM 13% | [1]; at 1.2 µM 0% | [1]; at 3.7 µM -8% | [1]; [16] -3% | [1]; at 11.0 µM -4% | [1]; at 33.0 µM -4% | [1]; [17] 43% | [1]; at 50.0 µM 47.3% | [1]; at 100.0 µM 1% | [2]; at 1.2 µM -1% | [2]; at 3.7 µM 1% | [2]; at 11.0 µM -1% | [2]; at 33.0 µM -12% | [2]; at 100.0 µM 5% | [3]; [16] -3% | [3]; [17] 52% | [3]; at 50.0 µM 67.6% | [4]; at 1.2 µM -6% | [4]; at 3.7 µM -13% | [4]; at 11.0 µM -12% | [4]; at 33.0 µM -7% | [4]; at 100.0 µM -4% | [14]; [16] -9% | [14]; [17] 7% | [14]; at 50.0 µM 43.6% | [5]; at 1.2 µM -6% | [5]; at 3.7 µM -5% | [5]; [16] -33% | [5]; at 11.0 µM 3% | [5]; at 33.0 µM -2% | [5]; [17] 64% | [5]; at 50.0 µM 61.6% | [5]; at 100.0 µM 8% | [6]; at 1.2 µM -1% | [6]; at 3.7 µM -1% | [6]; at 11.0 µM 1% | [6]; at 33.0 µM 3% | [6]; at 100.0 µM 4% | [7]; at 1.2 µM -6% | [7]; at 3.7 µM -5% | [7]; at 11.0 µM -1% | [7]; at 33.0 µM -2% | [7]; at 100.0 µM -4% | [8]; at 1.2 µM -2% | [8]; at 3.7 µM 0% | [8]; at 11.0 µM 2% | [8]; at 33.0 µM 10% | [8]; at 100.0 µM 16% | [9]; [16] -15% | [9]; [17] 55% | [10]; at 1.2 µM -5% | [10]; at 3.7 µM 1% | [10]; at 11.0 µM 4% | [10]; at 33.0 µM 6% | [10]; at 100.0 µM 41%
active: [9]; at 50.0 µM 78.3%
